In all, about 310,000 compounds went through this assay and about 14,000 (4.5%) showed an effect of 50% or more. The effect is printed as a negative number. This is one part of a sample in which strong results are shown more often than they occur.
These molecules were tested against human ether-à-go-go-related gene (hERG) potassium channel (human, UniProt Q12809) (assay: primary screen, population patch clamp on CHO cells stably expressing hERG; higher = less effect of the substance).
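Also: peak tail current of the secondary pulse compared with the same well before compound.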

human ether-à-go-go-related gene (hERG) potassium channel, sequence (Q12809 whole entry, looked up): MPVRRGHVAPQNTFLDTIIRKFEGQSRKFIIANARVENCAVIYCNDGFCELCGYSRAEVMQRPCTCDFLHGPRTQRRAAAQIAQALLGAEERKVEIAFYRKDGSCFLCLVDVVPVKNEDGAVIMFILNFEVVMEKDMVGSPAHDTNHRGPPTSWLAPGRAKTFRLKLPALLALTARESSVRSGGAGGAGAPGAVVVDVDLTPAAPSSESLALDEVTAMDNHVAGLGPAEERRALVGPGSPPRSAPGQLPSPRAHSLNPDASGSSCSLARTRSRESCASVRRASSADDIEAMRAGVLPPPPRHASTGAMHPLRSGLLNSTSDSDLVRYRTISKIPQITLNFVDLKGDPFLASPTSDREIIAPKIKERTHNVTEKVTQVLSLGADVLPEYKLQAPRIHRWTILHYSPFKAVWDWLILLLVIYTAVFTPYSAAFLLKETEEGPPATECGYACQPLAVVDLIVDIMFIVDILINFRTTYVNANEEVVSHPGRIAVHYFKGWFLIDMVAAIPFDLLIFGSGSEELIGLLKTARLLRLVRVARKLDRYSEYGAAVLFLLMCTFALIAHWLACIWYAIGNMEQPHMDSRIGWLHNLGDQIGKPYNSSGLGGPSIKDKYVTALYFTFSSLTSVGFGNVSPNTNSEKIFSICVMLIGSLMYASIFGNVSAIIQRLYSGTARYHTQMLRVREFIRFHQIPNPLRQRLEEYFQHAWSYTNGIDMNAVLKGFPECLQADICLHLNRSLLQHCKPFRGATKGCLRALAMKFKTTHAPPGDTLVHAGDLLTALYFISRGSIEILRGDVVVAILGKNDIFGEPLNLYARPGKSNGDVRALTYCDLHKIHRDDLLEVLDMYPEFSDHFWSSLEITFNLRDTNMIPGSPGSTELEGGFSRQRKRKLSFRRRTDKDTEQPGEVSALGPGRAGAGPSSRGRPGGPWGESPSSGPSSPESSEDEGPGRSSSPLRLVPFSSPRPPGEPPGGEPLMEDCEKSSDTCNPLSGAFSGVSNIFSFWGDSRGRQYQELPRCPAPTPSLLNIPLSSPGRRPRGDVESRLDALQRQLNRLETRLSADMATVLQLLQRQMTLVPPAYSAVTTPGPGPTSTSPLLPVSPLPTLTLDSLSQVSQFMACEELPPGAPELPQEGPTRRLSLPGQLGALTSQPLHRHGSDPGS

Structure (SMILES)	hERG current change (%, negative = inhibition) at 10uM
Clc1ccc2c(N3CCOCC3)ccnc2c1	-17.1%
O=c1[nH]c(C2CCCN(S(=O)(=O)c3ccccc3)C2)nc2c1nnn2Cc1ccc(OC(F)(F)F)cc1 (stereo not shown)	26.6%
CCOC(=O)N1CCN(C(=O)c2ccccc2CCc2ccccc2)CC1	-59.1%
O=C(C1CCN(S(=O)(=O)c2cnc[nH]2)CC1)N1CCN(c2ccc([N+](=O)[O-])cc2)CC1	-1.78%
CCn1c2ccccc2c2cc(N=C3SC(CC(=O)Nc4ccccc4OC)C(=O)N3CCOC)ccc21 (stereo not shown)	-3.75%
COc1ccccc1NC(=O)c1cccc(S(=O)(=O)N2CCN(Cc3ccccc3)CC2)c1	-19.6%
COc1ccc(NCc2ccc(OC)c(OC)c2)cc1	2.67%
Cc1ccccc1C(=O)c1cccn1CC(=O)NCC(C)c1ccccc1 (stereo not shown)	-20.3%
CN(C)C(=O)c1cc2cc([N+](=O)[O-])ccc2s1	-38.9%
CN(CC(=O)Nc1ccccc1C(F)(F)F)C(=O)C1CCN(C(=O)c2ccc(Cl)cc2)CC1	-31.8%
COc1ccccc1Nc1nnc(SCc2cc(=O)n3cc(C)ccc3n2)s1	-12.8%
Cc1cccc(C2c3[nH]c4ccccc4c3CCN2Cc2cccn2-c2ncccn2)c1 (stereo not shown)	-77.8%
Cc1cc(C)cc(NC(=O)CN2CCc3ccccc3C2)c1	-10.2%
C=CCn1c(SCC(=O)Nc2nccs2)nnc1-c1cc2cccc(OC)c2o1	-4.98%
O=C(Cc1csc(NC(=O)Nc2cccc(Cl)c2)n1)NCc1cccnc1	-53.8%
COc1cccc(NC(=O)c2cnc[nH]2)c1	25.1%
Cc1cc(OCCN2CCC(Cc3ccccc3)CC2)ccc1[N+](=O)[O-].O=C(O)C(=O)O	-79.1%
CCOc1cc([C@@H]2C[C@H]3CN(c4ccccc4)C(=O)[C@]34CCCN24)ccc1OC	-10.4%
Cc1cccc(N(C(=O)Cn2nnc3ccccc32)C(C(=O)NC(C)(C)C)c2ccsc2)c1C (stereo not shown)	19.7%
Cc1ccccc1N1CCN(C2CCCN(C(=O)c3cn4c(C)cccc4n3)C2)CC1 (stereo not shown)	-58.1%
Cn1c(=O)n(Cc2ccco2)c(=N)c2c3c(sc21)CCC3	-64.8%
CCCn1c2ccc(F)cc2c2nnc(SCCN3CCOCC3)nc21	-35.8%

Structure (SMILES)	hERG current change (%, negative = inhibition) at 10uM
CCCNC(=S)NC1CC2CCCC(C1)N2Cc1ccc(F)cc1 (stereo not shown)	-60.6%
COc1ccc(N2CCN(S(=O)(=O)c3ccc4c(c3)NC(=O)CC(=O)N4)CC2)cc1	13.2%
CCc1cccc(NC(=O)c2cccc3c2C(=O)N(CC2CCCO2)C3)c1 (stereo not shown)	-72.2%
CC1(c2ccc(OC(F)F)cc2)NC(=O)N(CC(=O)Nc2ccc(OC(F)F)cc2)C1=O (stereo not shown)	-94.9%
COc1c(O)c(=O)n2c3ccccc3c3ccnc1c32	7.51%
Nc1nnc(CSCc2ccc(Cl)cc2Cl)s1	0.235%
N/C(Cc1ccc(Cl)cc1Cl)=N\OC(=O)Cc1ccccc1	7.08%
Cc1c(C(=O)N2CCOCC2)sc2nc(-c3ccccc3)cn12	-11.2%
O=C(O)C1CC1(c1ccccc1)c1ccccc1 (stereo not shown)	17.7%
Cc1[nH]c2ccccc2c1C(=O)COC(=O)C(C)C	-6.03%
COc1ccc(NC(=O)CSc2nnc(Cc3cccn3C)n2-c2ccc(OC)cc2)cc1	-21.2%
CCN(CC)CCCn1c2c(c(SCC(=O)N3CCCc4ccccc43)nc1=O)CCC2	-22.9%
O=C(Nc1ccc(-c2csc(-c3ccccc3)n2)cc1)c1ccccc1	16.9%
Cl.Fc1ccc(C(c2nnnn2Cc2ccco2)N2CCN(C3CCCCC3)CC2)cc1 (stereo not shown)	-65.6%
N#Cc1c(N)nc2c(c1-c1ccccc1)CCCC2	-1.63%
O=c1[nH]c(O)c(N=Nc2cccc(S(=O)(=O)N3CCOCC3)c2)c(=O)[nH]1	-73.7%
CCCCN(C)CCC(=O)Nc1ccc(C)cc1.Cl	-14.8%
O=C1CS/C(=N\NC(=O)c2ccccc2)N1	15.6%
COc1ccc(OCc2n[nH]c(=S)n2-c2ccc(C)cc2)cc1	0.659%
COc1ccc(C(=O)/C=C/c2ccc(OC)c(CN3CCOCC3)c2)cc1	-56.3%
COc1ccc(-c2nc(CN3CCC(C(=O)NCC4CCCO4)CC3)c(C)o2)cc1OC (stereo not shown)	-20.9%
Oc1ccccc1-c1nc(N2CCN(Cc3ccccc3)CC2)c2ccccc2n1	10.5%

Structure (SMILES)	hERG current change (%, negative = inhibition) at 10uM
CCOC(=O)C1(CCOc2ccccc2)CCN(Cc2cccc3nonc23)CC1	-28.6%
Cc1sc2ncnc(NC3CCN(Cc4ccccc4)CC3)c2c1C	-79.6%
Cc1cccn2c(=O)c3cc(C(=O)NC4CCS(=O)(=O)C4)n(Cc4ccccc4)c3nc12 (stereo not shown)	-4.36%
O=C(CSc1nnc(Cc2ccccc2)o1)N1CCOCC1	0.161%
COc1ccc(C(CNC(=O)c2cccc(NS(=O)(=O)c3ccc(C)c(F)c3)c2)N2CCOCC2)cc1 (stereo not shown)	-9.43%
COc1ccc2c(c1)cc1n2CCN=C1NCCO.Cl	-10.2%
CCOc1cccc(-c2cc(=O)[nH][nH]2)c1	1.58%
Cc1cc([N+](=O)[O-])nn1CC(=O)N(C)C1CCCCC1	-18.6%
CN(Cc1ccccc1)S(=O)(=O)c1ccc(Cl)c(C(=O)NCc2ccncc2)c1	-55.8%
O=C(NCc1ccccc1CN1CCCC1)C1CCN(S(=O)(=O)c2ccc(Cl)cc2)CC1	-69.4%
C=CCN1CCN(C(=O)c2cc3c(s2)CCC(CC)C3)CC1 (stereo not shown)	-57.3%
C[N+](C)(CC#Cc1ccccc1)CC(=O)c1ccccc1.[Br-]	-13.5%
COc1ccc(NC(=S)N2CCCN(Cc3cc(C)ccc3C)C2)cc1	-12.7%
Cc1ccc(C(=O)c2cc([N+](=O)[O-])ccc2N2CCCCC2)cc1	-5.08%
O=C(Cn1cccc1C(=O)c1ccccc1)NCCCN1CCOCC1	13.4%
O=C(CNS(=O)(=O)c1ccc(Br)s1)N1CCN(c2ccc(F)cc2)CC1	-25.2%
COc1cc(NC(=O)CN2CCN(C(=O)C3CCCO3)CC2)c(OC)cc1Cl (stereo not shown)	-12.5%
CCOC(=O)c1c(CSc2ccccc2)oc2cc(Br)c(O)c(CN(C)C)c12.Cl	8.53%
CC1=C/C(=N\OS(=O)(=O)c2ccccc2)C(C)=CC1=O	-9.37%
COc1ccccc1NC(CC(=O)c1ccccc1)C(=O)OCC(=O)c1ccc(Br)cc1 (stereo not shown)	-3.81%
COc1ccccc1/C=N/NC(=O)c1ccc2c(c1)OCO2	7.71%
O=C(NC1CCCC1)C(NS(=O)(=O)c1cccc2nsnc12)c1ccccc1 (stereo not shown)	-10.5%

Structure (SMILES)	hERG current change (%, negative = inhibition) at 10uM
O=C(Nc1cccc(Cl)c1)Nc1ccccc1NS(=O)(=O)c1cccs1	24%
CCCOc1ccc(C2C(C(=O)c3cc4ccccc4o3)=C(O)C(=O)N2c2cc(C)on2)cc1OC (stereo not shown)	25.3%
COc1ccc(C)cc1S(=O)(=O)NCCN1CCOCC1	17.5%
Cc1oc(-c2ccc(Cl)cc2)nc1CN1CCC(C(=O)NCCCN2CCCC(C)C2)CC1 (stereo not shown)	-16.5%
CCOC(=O)Cc1csc(NC(=O)CCNS(=O)(=O)c2ccc3c(c2)CCC(=O)N3)n1	9.62%
CCN(CC)CCCn1c2c(c(SCC(=O)Nc3cccc(C)c3C)nc1=O)CCC2	-55.3%
COc1ccc(N(C(=O)c2snc(C(N)=O)c2N)C(C(=O)NC2CCCC2)c2ccc(OC)c(OC)c2)cc1 (stereo not shown)	10.9%
Cc1cccnc1NC(=O)c1cccc(S(=O)(=O)NCc2ccccc2)c1	-14.9%
O=S(=O)(c1ccc2c(c1)OCCO2)N1CCC(c2nc3ccc(Cl)cc3[nH]2)CC1	-56.6%
CC(C)c1cccc(C(C)C)c1NC(=O)CN1C(=O)NC2(CCCC2)C1=O	14.8%
O=[N+]([O-])c1ccc(Oc2ccc(Oc3ccc(C(F)(F)F)cn3)cc2)nc1	-1.44%
O=C(c1ccc(Cl)cc1)C1CCCN(Cc2cnn(-c3ccccc3)c2)C1 (stereo not shown)	-74.6%
COC(=O)C1=C(C)N(C)C(=O)NC1c1ccccc1 (stereo not shown)	-5.95%
CC(C)c1ccc(NC(=O)NCc2ccc3c(c2)OCO3)cc1	13.4%
Cc1ccc(-n2nnnc2SCC(=O)c2c(N)n(C3CC3)c(=O)[nH]c2=O)cc1C	-10.6%
CN(C)S(=O)(=O)N1CCN(C(=O)c2ccccc2)CC1	8.25%
CC(C)N1CCN(Cc2ccc(OC3CCCC3)cc2)CC1CCO (stereo not shown)	-10.7%
COc1ccc(CCN(C)CC(=O)Nc2ccc(F)c(Cl)c2)cc1OC	-35.3%
O=C(Nc1ccc(Cc2ccncc2)cc1)c1ccc(Br)o1	-35.8%
